Consider two compounds from PubChem BioAssay AID1720 (National Center for Advancing Translational Sciences (NCATS), 2009).

SMILES strings stand for the structures. The list shows a part of the results. Inconclusive results are not listed. The source made the active and inactive calls. Rule as the data show it: active = inhibition above about 40%; inconclusive = no clear call, values can overlap the other calls; inactive = below about 18%.

The assay deals with Microtubule-associated protein tau (Homo sapiens) (UniProt P10636). Description: Sedimentation Assay for Inhibitors of Tau Fibrillization. The following applies: recombinant tau K18 P301L (four-repeat tau fragment), sedimentation SDS-PAGE densitometry; at 100 µM; hits give high values. The source says: NIH Molecular Libraries Probe Production Network [MLPCN] NIH Chemical Genomics Center [NCGC] MLPCN Grant: X01 MH083262-01 Assay Provider: Carlo Ballatore, University of Pennsylvania NCGC Assay Overview: The microtubule-associated protein tau is an abundant protein in the axons of neurons that stabilizes microtubules. With its ability to modulate microtubule dynamics, tau contributes directly or indirectly, to key structural and regulatory cellular functions. Particularly important is the influence tau exerts on axonal transport, which allows signaling molecules, trophic factors and other essential cellular constituents to travel along the axons. […] The ability of compounds to block tau fibrillization was assessed using a sedimentation assay. Unlike tau monomers, tau fibrils readily sediment upon centrifugation. Samples from the tau ThT confirmation assay treated with 100 uM compound (AID 1558) were centrifuged and the amount of tau present in the supernatant and pellet was determined. […]
Microtubule-associated protein tau (Homo sapiens), sequence (P10636 561-689 P618L limits assumed): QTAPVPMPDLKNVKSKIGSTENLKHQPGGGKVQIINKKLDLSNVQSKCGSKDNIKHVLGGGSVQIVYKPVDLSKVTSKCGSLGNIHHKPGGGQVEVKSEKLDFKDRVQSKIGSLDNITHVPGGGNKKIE
NCGC Assay Protocol Summary: Human K18 P301L tau (15 uM) in assay buffer (20 uM heparin, 12.5 uM Thioflavine T, 100 mM sodium acetate pH 7) was centrifuged at 186,000 x g for 30 min and the supernatant removed from the pellet. Pellets were resuspended in a volume equal to the supernatant and equal amounts of supernatants and pellet were analyzed by SDS-PAGE using a 12.5% acrylamide gel. […]
As to `CC(=O)Nc1sc(C)c2cnn(-c3ccccc3)c(=O)c12`, the inhibition is 5% (inactive).

Consider `CCN(CC)c1ccc2oc(=O)c(C)nc2c1`, for which the inhibition is 59% (active).

As usually defined, the inhibition is the relative decrease from the control value, in per cent.
